Measurements: the supplement of paper PMC10670038
± gives the standard deviation of the averaged measurements. In all, about 2,000 compounds were measured (“relative cell viability vs DMSO, compound + 0.2 uM CuET”: median about 1, lowest 2% from about 0.25 on). For the sample, the lowest values were picked, then their nearest neighbours and some compounds at random.

Each compound was assayed on TE10 (assay: relative cell viability vs DMSO, compound + 0.2 uM CuET (fraction); TE10 is an esophageal squamous carcinoma line; higher = less cytotoxic). Settings: 2 µM; co-treatment: CuET (bis(diethyldithiocarbamate)copper) 0.2 uM; 48 h.
Experimental: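 TE10 ESCC cells (1,000/well, 384-well plates) were treated with Selleck bioactive library compounds at 2 uM combined with 0.2 uM CuET (copper diethyldithiocarbamate) for 48 h. Viability was read by CellTiter-Glo and expressed relative to DMSO wells. Two technical replicates (A, B).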

Row | SMILES | relative cell viability
1 | Cc1ccc(S(=O)(=O)c2ccc([N+](=O)[O-])o2)cc1 | 0.175 ± 0.0036
2 | NC(=O)N/N=C/c1ccc([N+](=O)[O-])o1 [Nitrofural] | 1.3 ± 0.033
3 | Nc1ccc(S(=O)(=O)Nc2ncccn2)cc1 [Sulfadiazine] | 1.03 ± 0.045
4 | CNS(=O)(=O)CCc1ccc2[nH]cc(C3CCN(C)CC3)c2c1 [Naratriptan] | 1.2 ± 0.1
5 | CCN(CCO)CCCOc1ccc2c(Nc3cc(CC(=O)Nc4cccc(F)c4)[nH]n3)ncnc2c1 [Barasertib (AZD1152-HQPA)] | 1.25 ± 0.26
6 | CC(NC(=O)C(Cc1ccccc1)NC(=O)OCc1ccccc1)C(=O)CF (stereo not drawn) | 1.14 ± 0.028
7 | CCCC[C@@H](C=O)NC(=O)[C@H](CC(C)C)NC(=O)OCc1ccccc1 [Calpeptin] | 1.12 ± 0.036
8 | CC(C)C[C@@H](C=O)NC(=O)[C@H](CC(C)C)NC(=O)[C@H](CC(C)C)NC(=O)OCc1ccccc1 | 0.223 ± 0.006
9 | C[C@]12CCC(=O)C=C1[C@@H]1C[C@@H]1[C@H]1[C@@H]3[C@@H]4C[C@@H]4[C@@]4(CCC(=O)O4)[C@@]3(C)CC[C@@H]12 [Drospirenone] | 0.77 ± 0.4
10 | CC(C)CC(CC(=O)NO)C(=O)N[C@@H](Cc1ccc2ccccc2c1)C(=O)N[C@@H](C)C(=O)NCCN (stereo partly drawn) | 1.19 ± 0.051
11 | COc1ccc(C[C@H](NC(=O)[C@H](C)NC(=O)CN2CCOCC2)C(=O)N[C@@H](Cc2ccccc2)C(=O)[C@@]2(C)CO2)cc1 | 0.198 ± 0.0095
12 | CC(C)C[C@H](NC(=O)[C@H](CCc1ccccc1)NC(=O)CN1CCOCC1)C(=O)N[C@@H](Cc1ccccc1)C(=O)N[C@@H](CC(C)C)C(=O)[C@@]1(C)CO1 [Carfilzomib (PR-171)] | 0.198 ± 0.019
13 | CC(C)c1nc(CN(C)C(=O)N[C@@H](CCN2CCOCC2)C(=O)N[C@H](CC[C@H](Cc2ccccc2)NC(=O)OCc2cncs2)Cc2ccccc2)cs1 [Cobicistat (GS-9350)] | 0.957 ± 0.025
14 | CC(=O)NC(Cc1ccc(O)cc1)C(=O)NC(CCCN=C(N)N)C(=O)NC(Cc1ccccc1)C(N)=O (stereo not drawn) | 0.977 ± 0.19
15 | COC[C@H](NC(=O)c1cnc(C)s1)C(=O)N[C@@H](COC)C(=O)N[C@@H](Cc1ccccc1)C(=O)[C@@]1(C)CO1 [Oprozomib (ONX 0912)] | 0.182 ± 0.0023
16 | O=C(Cc1ccc(-c2ccc(OCCN3CCOCC3)cc2)cn1)NCc1ccccc1 | 0.827 ± 0.037
17 | COC(=O)[C@H](Cc1ccccc1)NC(=O)[C@@H](N)CC(=O)O [Aspartame] | 1.09 ± 0.034
18 | CC(C)C[C@H](NC(=O)[C@H](Cc1ccccc1)NC(=O)c1cnccn1)B(O)O [Bortezomib (PS-341)] | 0.348 ± 0.058
19 | Cc1c(-c2ccnn2C)cc(C(=O)NCc2ccc(S(C)(=O)=O)cn2)c(=O)n1-c1cccc(C(F)(F)F)c1 [Alvelestat (AZD9668)] | 0.993 ± 0.044
20 | CC(C)(C)c1cnc(CSc2cnc(NC(=O)C3CCNCC3)s2)o1 | 0.963 ± 0.093
21 | COc1c2ccoc2cc2oc(=O)ccc12 [Bergapten] | 1.12 ± 0.038
22 | CCC(=O)O[C@]1(C(=O)SCF)[C@H](C)C[C@H]2[C@@H]3C[C@H](F)C4=CC(=O)C=C[C@]4(C)[C@@]3(F)[C@@H](O)C[C@@]21C [Fluticasone propionate] | 1.02 ± 0.043

Row | SMILES | relative cell viability
23 | Oc1c(Br)cc(Br)c2cccnc12 [Broxyquinoline] | 0.689 ± 0.033
24 | O=S(=O)(O)c1cc(O)ccc1O [Ethamsylate] | 1.08 ± 0.096
25 | C=CCc1ccc(O)c(-c2cc(CC=C)ccc2O)c1 [Magnolol] | 1.02 ± 0.057
26 | O=S(=O)(O)CCS [Mesna] | 1.08 ± 0.024
27 | CN1CCN(Cc2ccc(NC(=O)Cc3ccc(Oc4cc(NC(=O)C5CC5)ncn4)cc3)cc2C(F)(F)F)CC1 | 0.9884 ± 0.0017
28 | CCS(=O)(=O)Nc1ccc2[nH]c(O)c(C(=Nc3ccc(CN4CCCCC4)cc3)c3ccccc3)c2c1 [Hesperadin] | 0.5395 ± 0.0028
29 | CCOC(=O)C1=C(N)Oc2ccc(Cl)cc2C1C(C#N)C(=O)OCC (stereo not drawn) | 0.663 ± 0.023
30 | CN[C@@H](C)C(=O)N[C@H](C(=O)N1CCC[C@H]1C(=O)N[C@H](C(=O)NCCCCCCNC(=O)[C@@H](NC(=O)[C@@H]1CCCN1C(=O)[C@@H](NC(=O)[C@H](C)NC)C1CCCCC1)C(c1ccccc1)c1ccccc1)C(c1ccccc1)c1ccccc1)C1CCCCC1 | 0.437 ± 0.011
31 | CC(C)(C)c1[nH]cnc1/C=c1\[nH]c(=O)/c(=C/c2ccccc2)[nH]c1=O [Plinabulin (NPI-2358)] | 0.753 ± 0.058
32 | NCC(=O)Nc1ccc(-n2nc(C(F)(F)F)cc2-c2ccc3c(ccc4ccccc43)c2)cc1 | 0.649 ± 0.017
33 | COCCOc1nc(-c2ccc(Cl)c(Cl)c2)n(-c2ccc(NC(=O)CCl)cc2)n1 [MI-2 (MALT1 inhibitor)] | 0.115 ± 0.0096
34 | COc1nc(-c2ccc3c(c2)OCO3)n(-c2ccc(NC(=O)CSc3ccccc3)cc2)n1 [SecinH3] | 1.25 ± 0.17
35 | CN(C)c1cc(NC(=O)CNC(C)(C)C)c(O)c2c1CC1CC3C(N(C)C)C(=O)C(C(N)=O)=C(O)C3(O)C(=O)C1=C2O (stereo not drawn) [Tigecycline] | 0.994 ± 0.068
36 | O=Nc1c(-c2c(O)[nH]c3cc(Br)ccc23)[nH]c2ccccc12 | 1.083 ± 0.0023
37 | C[N+]1(C)[C@@H]2C[C@@H](OC(=O)C(O)(c3cccs3)c3cccs3)C[C@H]1[C@@H]1O[C@@H]12 [Tiotropium Bromide hydrate] | 0.962 ± 0.027
38 | C=C1CC2(O)OC3(CC2C(C)C)C(C)CCC13 (stereo not drawn) [Curcumol] | 0.838 ± 0.028
39 | CCCCN(Cc1ccc(C(=O)NO)cc1)C(=O)Nc1ccccc1 [Nexturastat A] | 0.837 ± 0.056
40 | CC(=O)Nc1ccc(C(=O)Nc2ccccc2N)cc1 [CI994 (Tacedinaline)] | 1.23 ± 0.26
41 | CC(C)[C@H](C(=O)Nc1ccc(C(=O)NO)cc1)c1ccccc1 | 0.178 ± 0.0071
42 | Cc1c(C(=O)NN2CCCCC2)nn(-c2ccc(Cl)cc2Cl)c1-c1ccc(Cl)cc1 [Rimonabant] | 0.716 ± 0.15
43 | NC1=N[C@@]2(c3cc(NC(=O)c4ccc(F)cn4)ccc3F)COC[C@H]2CS1 | 0.948 ± 0.07
